This note sets out measurements from PubChem BioAssay AID1014 (NMMLSC, 2008).

The test is described as follows: blockers of bacterial quorum-sensing reporter fluorescence – flow cytometry, SAR analogs, SAR follow-up (AID 1014).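 Note: Staphylococcus aureus RN6390 with RNAIII-GFP reporter stimulated by AIP; bacteria incubated with compound for 3 hours at 37 °C.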 Particulars: at 20 µM, stronger effect = higher value; inhibition of percent positive cells: measured here: percent reporter-positive cells. A general note: In flow cytometry, cells or beads pass a laser one at a time.

Structures are written as SMILES. Calls of active or inactive are those of the source. Cut-off read from the data, not from the text of the source: active = inhibition of mean fluorescence above about 33%; inactive = the rest.

As for `O=C(Nc1ccc2c(c1)OCO2)C(c1ccc(Cl)cc1)N1CCC2(CC1)OCCO2` (stereo not given), the inhibition of mean fluorescence was -0.5% (inactive) and the inhibition of percent positive cells is -0.8%.

On to `Cc1ccc(NC(=O)CN2CCN(Cc3ccc4c(c3)OCO4)CC2)cc1`, for which the inhibition of mean fluorescence is -30.1% (inactive) and the inhibition of percent positive cells is -0.8%.

On to `CCc1ccc(S(=O)(=O)c2n[nH]n3c2nc(=O)c2ccccc23)cc1`, for which the inhibition of mean fluorescence is 87.7% (active) and the inhibition of percent positive cells amounted to 53.5%.

Consider `Cc1cc(C)nc(Nc2ccccc2C(=O)O)n1`, for which the inhibition of mean fluorescence is 22.7% (inactive) and the inhibition of percent positive cells was -0.8%.

As for `CCc1ccc(Nc2nc3c(S(=O)(=O)c4ccc(C(C)C)cc4)nnn3c3ccccc23)cc1`, the inhibition of mean fluorescence is 6.9% (inactive) and the inhibition of percent positive cells is -1.1%.

In the case of `NC1=NC(=O)CC(C(=O)Nc2cccc3ccccc23)S1` (stereo not given), the inhibition of mean fluorescence was 20.2% (inactive) and the inhibition of percent positive cells was found to be 1.5%.

For `Cc1cccc(OCC(=O)Nc2sc3c(c2C#N)CCCC3)c1C`, the inhibition of mean fluorescence was 28.1% (inactive) and the inhibition of percent positive cells is 1.4%.

For the molecule `COc1ccc(N2CCN(C(CNC(=O)c3cccc(Cl)c3)c3cccnc3)CC2)cc1` (stereo not given), the inhibition of mean fluorescence is -42% (inactive) and the inhibition of percent positive cells was -1.7%.

Regarding `CC(=O)c1ccc(Nc2nc3c(S(=O)(=O)c4ccccc4)nnn3c3ccccc23)cc1`, the inhibition of mean fluorescence was 11.9% (inactive) and the inhibition of percent positive cells stood at 0.1%.

`O=C(NCCN1CCN(c2ccccc2)CC1)c1cccc(Cl)c1`: the inhibition of mean fluorescence was -5.6% (inactive) and the inhibition of percent positive cells was 0%.

As to `CCc1ccc(S(=O)(=O)c2nnn3c2nc(Nc2ccc(Oc4ccccc4)cc2)c2cc(Cl)ccc23)cc1`, the inhibition of mean fluorescence is -16.6% (inactive) and the inhibition of percent positive cells is -0.1%.

Regarding `COc1cccc(C(=O)NCC(c2cccnc2)N2CCN(c3ccccc3OC)CC2)c1` (stereo not given), the inhibition of mean fluorescence was 10.5% (inactive) and the inhibition of percent positive cells is -0.3%.

Regarding `O=C(NCC(c1cccnc1)N1CCN(c2ccccc2)CC1)c1ccccc1F` (stereo not given), the inhibition of mean fluorescence is -31.8% (inactive) and the inhibition of percent positive cells is -1.7%.

For the molecule `O=C(Nc1ccc2c(c1)OCO2)C(c1ccccc1)N1CCCCC1` (stereo not given), the inhibition of mean fluorescence is 40.3% (active) and the inhibition of percent positive cells is -0.7%.

With `Cc1[nH]nc(Nc2ccccc2C(=O)O)c1[N+](=O)[O-]`, the inhibition of mean fluorescence was 0.1% (inactive) and the inhibition of percent positive cells came out at 0.2%.

Take `COc1ccc(NC(=O)C(c2cc3c(cc2[N+](=O)[O-])OCO3)N2CCCCC2)cc1` (stereo not given): the inhibition of mean fluorescence is -14.1% (inactive) and the inhibition of percent positive cells is -1.6%.

As for `O=C(CN1CC(c2ccccc2)CC1=O)Nc1ccc2c(c1)OCO2` (stereo not given), the inhibition of mean fluorescence is 5.5% (inactive) and the inhibition of percent positive cells is -0.1%.

Turning to `CCc1ccc(Nc2nc3c(S(=O)(=O)c4ccccc4)nnn3c3ccccc23)cc1`, the inhibition of mean fluorescence is 20.8% (inactive) and the inhibition of percent positive cells is -1.2%.

For `COc1ccc(NC(=O)C(c2cc3c(cc2[N+](=O)[O-])OCO3)N2CCCC(C)C2)cc1` (stereo not given), the inhibition of mean fluorescence is 29.6% (inactive) and the inhibition of percent positive cells is -0.9%.

Consider `O=C(NC1CCCC1)C(c1cc2c(cc1[N+](=O)[O-])OCO2)N1CCC(Cc2ccccc2)CC1` (stereo not given), for which the inhibition of mean fluorescence was 4.9% (inactive) and the inhibition of percent positive cells was -0.6%.

Consider `O=C(NCC(c1cccnc1)N1CCN(c2ccc(F)cc2)CC1)c1ccc(F)cc1` (stereo not given), for which the inhibition of mean fluorescence is -11.6% (inactive) and the inhibition of percent positive cells was -0.2%.

As to `CC(C)c1ccc(NC(=O)C(c2cc3c(cc2[N+](=O)[O-])OCO3)N2CCOCC2)cc1` (stereo not given), the inhibition of mean fluorescence is 8.1% (inactive) and the inhibition of percent positive cells worked out at 0.7%.

For the molecule `O=C(NCC(c1cccnc1)N1CCc2ccccc21)c1cccc(Br)c1` (stereo not given), the inhibition of mean fluorescence was 29.6% (inactive) and the inhibition of percent positive cells is 0.1%.

In the case of `Cc1nnc2c3ccccc3nc(Nc3ccccc3C(=O)O)n12`, the inhibition of mean fluorescence was 18.4% (inactive) and the inhibition of percent positive cells is -0.2%.

Take `CCOc1ccc(Nc2nc3c(S(=O)(=O)c4ccc(C(C)C)cc4)nnn3c3ccccc23)cc1`: the inhibition of mean fluorescence is -3.7% (inactive) and the inhibition of percent positive cells was -0.1%.

As for `O=C(NCC(c1cccnc1)N1CCc2ccccc2C1)c1ccc(F)c(F)c1` (stereo not given), the inhibition of mean fluorescence is -6.4% (inactive) and the inhibition of percent positive cells is -0.1%.

With `O=C(Nc1ccc2c(c1)OCO2)C1CCN(C(=O)c2cnn(-c3ccccc3)c2-n2cccc2)CC1`, the inhibition of mean fluorescence was -13.6% (inactive) and the inhibition of percent positive cells was -0.1%.

Take `COc1ccc(N2CCN(C(CNC(=O)c3ccccc3F)c3cccnc3)CC2)cc1` (stereo not given): the inhibition of mean fluorescence was -65.6% (inactive) and the inhibition of percent positive cells was -1.1%.

Turning to `CC(C)(C)c1ccc(S(=O)(=O)c2nnn3c2nc(Nc2ccccc2)c2ccccc23)cc1`, the inhibition of mean fluorescence is -15.5% (inactive) and the inhibition of percent positive cells is -0.9%.

`COc1c(F)c(F)c(C(=O)O)c(Nc2cccc(C)c2)c1F`: the inhibition of mean fluorescence is -11.5% (inactive) and the inhibition of percent positive cells was -1.3%.

In the case of `O=C(NCC(c1cccnc1)N1CCN(c2ccc(F)cc2)CC1)C1CCCCC1` (stereo not given), the inhibition of mean fluorescence was -37% (inactive) and the inhibition of percent positive cells turned out to be 0.5%.

For the molecule `Cc1nnc(N2CCC(C(=O)Nc3ccc4c(c3)OCCO4)CC2)c2nn(-c3ccccc3)c(C)c12`, the inhibition of mean fluorescence was -7.3% (inactive) and the inhibition of percent positive cells is 0%.

For `COc1ccc(Nc2nc3c(S(=O)(=O)c4ccccc4)nnn3c3ccccc23)cc1`, the inhibition of mean fluorescence is -5.6% (inactive) and the inhibition of percent positive cells is -0.4%.

In the case of `COc1c(F)c(F)c(C(=O)O)c(Nc2ccccc2)c1F`, the inhibition of mean fluorescence is -23.9% (inactive) and the inhibition of percent positive cells was -2.3%.

As for `Cc1ccc(Nc2ncccc2C(=O)O)cc1`, the inhibition of mean fluorescence is -7.8% (inactive) and the inhibition of percent positive cells was -1.3%.
